The list is not random: actives were taken first. Their share in the collection is about 5.1%.
CRFR2-BP ag – agonists of human CRF-binding protein/CRF-R2 receptor complex | HEK293 CRF-R2/CRF-BP, calcium dye fluorescence (FLIPR); percent of saturating CRF peptide response | activation, % at 13.2 µM | 0.46% of 350,000 active;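 active means activation of at least 50%, plus an integration ratio under a set limit after plate pattern correction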;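 further: plate controls were neutral control wells without compound for no effect and CRF at EC100 for full effect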
TMEM16A act – activators or potentiators of mouse TMEM16A chloride channel; HEK293 TMEM16A/YFP-H148Q/I152L, iodide quench fluorescence; hits give low values; B-score at 10 µM; 0.3% of 340,000 active;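 active means fluorescence-ratio B-score plate-corrected deviation score at least 3 library SD below zero, with starting fluorescence score within 5 deviations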;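 further: channel opened by trigger with iodide after compound preincubation; score built on the fluorescence ratio of max minus min over baseline; more negative score means more quench and so TMEM16A activation or potentiation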
Target sequence (Q8BHY3 whole entry, looked up): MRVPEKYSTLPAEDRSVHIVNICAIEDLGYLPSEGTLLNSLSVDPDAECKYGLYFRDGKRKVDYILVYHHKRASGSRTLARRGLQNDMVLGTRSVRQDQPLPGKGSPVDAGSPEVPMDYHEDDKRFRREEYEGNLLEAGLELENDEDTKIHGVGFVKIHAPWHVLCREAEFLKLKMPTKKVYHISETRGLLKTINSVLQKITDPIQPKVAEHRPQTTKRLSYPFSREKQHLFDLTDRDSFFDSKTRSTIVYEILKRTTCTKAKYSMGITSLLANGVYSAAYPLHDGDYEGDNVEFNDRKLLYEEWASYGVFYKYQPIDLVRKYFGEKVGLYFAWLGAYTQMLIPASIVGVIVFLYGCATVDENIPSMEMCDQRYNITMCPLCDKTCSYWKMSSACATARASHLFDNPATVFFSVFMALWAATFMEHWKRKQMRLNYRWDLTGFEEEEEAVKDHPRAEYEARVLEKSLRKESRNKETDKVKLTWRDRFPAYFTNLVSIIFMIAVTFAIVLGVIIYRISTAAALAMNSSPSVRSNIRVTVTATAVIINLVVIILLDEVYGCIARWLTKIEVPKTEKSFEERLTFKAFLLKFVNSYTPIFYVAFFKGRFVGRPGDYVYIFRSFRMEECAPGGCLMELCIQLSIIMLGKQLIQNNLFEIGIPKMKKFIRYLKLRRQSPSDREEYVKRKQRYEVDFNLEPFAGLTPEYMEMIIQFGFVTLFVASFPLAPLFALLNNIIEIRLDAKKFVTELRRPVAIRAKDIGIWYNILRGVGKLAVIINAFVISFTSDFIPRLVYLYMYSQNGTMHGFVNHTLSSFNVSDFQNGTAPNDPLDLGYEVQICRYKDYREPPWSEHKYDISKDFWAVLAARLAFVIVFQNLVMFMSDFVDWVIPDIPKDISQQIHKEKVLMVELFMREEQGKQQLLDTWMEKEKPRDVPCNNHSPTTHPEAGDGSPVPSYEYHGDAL
TMEM16A inh – blocks the mouse calcium-activated chloride channel TMEM16A; normalized B-score (activity score, 25-100; higher = stronger inhibition) at 10 µM; 1.2% of 310,000 active; HEK293 TMEM16A/YFP iodide influx fluorescence, ionomycin;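 active means ratio plate-corrected score three or more library SD toward inhibition, starting fluorescence score within five deviations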;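 further: score derived from kinetic fluorescence span divided by baseline fluorescence per well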
MPTP inh – inhibitors of mitochondrial permeability transition pore | isolated mouse mitochondria, Ca2+ swelling absorbance, 30 min | inhibition, % at 10 µM | 1.4% of 360,000 active;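 active means inhibition of 50% or more, scaled per plate between neutral and stimulator controls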;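 further: 0% = DMSO wells given calcium and 100% = 1 mM EGTA wells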
NR3A LBD binder – modulators (binders) of human NR3A ligand-binding domain; NR3A LBD differential scanning fluorimetry, Tm shift; 0% = protein alone, 100% = glycine-bound protein; Tm shift relative to glycine control, % at 25 µM; 2.5% of 340,000 active; AID 1259313;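 active means melting temperature shift of at least 10% of the positive control shift, at one fixed dose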
CRFR2-BP antag – antagonists of CRF-binding protein/CRF-R2 receptor complex; HEK293 CRF-R2/CRF-BP, CRF-induced calcium fluorescence; inhibition, % at 11.8 µM; 0.59% of 350,000 active;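 active means inhibition of the ligand-induced calcium signal above about 50% at the single tested concentration, limit read from the data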
Starred values were filed as active, the others as inactive; i = inactive; · = no result given.

SMILES	CRFR2-BP ag	TMEM16A act	TMEM16A inh	MPTP inh	NR3A LBD binder	CRFR2-BP antag
O=C(NC(=O)c1cccc(F)c1)Nc1nc(-c2ccc(F)cc2)cc(C(F)(F)F)n1	0	i	i	2	1	1
Nn1c(SCC(=O)Nc2nccs2)nnc1C1CC1	2	i	i	-1	2	-18
Cc1ccc([C@H]2C[C@@H](O)[C@H](n3cc(-c4ccc(F)cc4)nn3)CN2Cc2cccs2)cc1	5	·	·	-1	·	5
COc1ccc(S(=O)(=O)C(C#N)c2nc3ccccc3nc2N2CCCCC2)cc1 (stereo unspecified)	16	i	100*	5	1	-13
N#C/C(=C\c1ccc(-c2ccc(F)cc2)o1)C(=O)Nc1nc(-c2cccs2)cs1	10	i	i	10	19*	-20
O=C(CCn1nc(-c2ccccc2)ccc1=O)N1CCOCC1	-2	i	i	-1	1	120*
NS(=O)(=O)c1ccc(CCNC(=O)CN2C(=O)COc3ccc(S(=O)(=O)N4CCCC4)cc32)cc1	3	i	i	0	0	-7
Cc1cc(C(=O)N/N=C/c2ccc([N+](=O)[O-])cc2)c(C)o1	-2	i	i	1	-2	7
CC(OC(=O)CSCC(=O)Nc1ccc(Cl)cc1)C(=O)N(C)Cc1ccccc1 (stereo unspecified)	0	i	·	2	-2	20
Oc1ccccc1C=NNc1nc2ccccc2s1	0	i	·	20	31*	-8
COCCn1c(SCC(=O)NNC(=O)c2cc(Cl)ccc2OC)nnc1-c1ccncc1	-1	i	·	-3	-1	5
CCN(C[C@H]1N[C@@](Cc2ccccc2)(C(=O)OC)[C@H]2C(=O)N(Cc3ccccc3)C(=O)[C@@H]12)C(=O)Nc1ccc(F)cc1	0	·	·	1	-2	-9
O=[N+]([O-])c1cc(S(=O)(=O)NCCN2CCOCC2)ccc1Cl	1	i	i	-2	0	3
C[C@@H]1CCCCO[C@@H](CN(C)CC2CC2)[C@@H](C)CN([C@H](C)CO)C(=O)c2cc(N(C)C)ccc2O1	0	·	·	-3	·	66*
O=C(Nc1ccc(Cl)cc1Cl)c1cccc(N2C(=O)C=CC2=O)c1	20	i	i	25	2	12
CC(=O)Nc1ccc(S(=O)(=O)N2CN(c3ccc(C)cc3)c3nc4ccccc4nc32)cc1	-1	i	i	2	16*	-3
CC(=O)N1C=CN(C(C)=O)C(c2cn(C)c3ccccc23)C1c1cn(C)c2ccccc12 (stereo unspecified)	-2	i	i	-2	14*	27
COc1ccc(Cl)cc1NC(=O)CN(C)C(=O)C1CCN(C(=O)Nc2ccccc2)CC1	-2	i	·	0	2	-4
CC(CNC(=O)COC(=O)c1ccco1)c1ccccc1 (stereo unspecified)	-1	i	·	1	-2	3
CC(NC(=O)c1ccccc1NS(C)(=O)=O)c1ccccc1 (stereo unspecified)	-4	i	i	-4	20*	20
Cc1ccc(S(=O)(=O)NC(C)C(=O)Nc2cccc([N+](=O)[O-])c2)cc1 (stereo unspecified)	-1	i	i	0	2	7
CCOc1ncccc1C(=O)Nc1ccc2c(c1)OCCCO2	-1	i	·	-1	0	8
Cc1cc(C(=O)CSc2nnc(-c3cccs3)n2Cc2ccccc2)c(C)n1C	0	i	i	1	-1	0
COC(=O)c1c(NC(=O)Nc2ccc(Cl)cc2)sc(C)c1C	1	i	i	2	-10	-4
C=C(C)COc1ccc(-c2n[nH]c(C)c2-c2ccc(Br)cc2)c(O)c1	0	i	i	7	32*	5
SMILES	CRFR2-BP ag	TMEM16A act	TMEM16A inh	MPTP inh	NR3A LBD binder	CRFR2-BP antag
OC(COCC(F)(F)C(F)(F)C(F)(F)C(F)F)Cn1c2ccccc2c2ccccc21 (stereo unspecified)	0	i	i	8	29*	-30
O=[N+]([O-])c1ccc(S(=O)(=O)Nc2cccc(-c3ccc(N4CCOCC4)nn3)c2)cc1	-2	i	i	-1	72*	-5
O=C(O)CCNC(=O)OCC1c2ccccc2-c2ccccc21	-5	i	i	-1	-1	60*
COc1ccc(Nc2nnc(SC(C(=O)Nc3ccc(OC)c(Cl)c3)c3ccccc3)s2)cc1 (stereo unspecified)	2	i	i	0	25*	-44
COCCNC(=S)N(CCc1c(C)[nH]c2ccc(Cl)cc12)Cc1cccnc1	-1	i	i	1	-5	-4
COc1ccc(N(CC(=O)NCCc2ccc(C)cc2)S(=O)(=O)c2c(C)noc2C)cc1	1	i	i	-2	2	4
CC1(C)Cc2ccccc2-c2nnc(SCC(=O)N3CCN(c4ccccc4)CC3)n21	-2	i	25*	0	-2	-23
Cc1cccc(CCNC(=O)C2CCC(=O)N(Cc3ccccc3F)C2)n1 (stereo unspecified)	1	i	i	-1	2	2
O=S(=O)(c1ccccc1)c1cnn(-c2ccccc2)c1-c1ccc(F)cc1	-1	i	i	6	2	51*
Oc1c(C=C2N=c3ccccc3=N2)sc(=S)n1-c1ccc(F)cc1	5	i	i	16	9	1
CCOc1ccc(C(=O)NC(=S)Nc2cccc(NC(=O)c3ccco3)c2)cc1[N+](=O)[O-]	2	i	i	2	16*	-43
O=c1[nH]n2c(=O)c3c([nH]c2c1N=Nc1cccc(Cl)c1)CCCC3	-1	i	i	4	5	67*
Cc1[nH]n(C(N)=S)c(=O)c1N=Nc1ccccc1C(F)(F)F	1	i	i	2	10*	14
Cc1ccc(Sc2ccc(CN3CCCC3)cc2[N+](=O)[O-])cc1	-2	i	i	-2	1	-26
CCN1CCN(c2oc(-c3ccccc3)nc2S(=O)(=O)c2ccc(C)cc2)CC1	-1	i	·	6	-1	-18
Cc1ccc(NC(=O)CN(C)S(=O)(=O)c2cccc3cccnc23)cc1F	-2	i	i	2	14*	-1
COc1cccc(NC(=O)CSc2nc3c([nH]c4ccccc43)c(=O)n2C)c1	-1	i	i	2	38*	16
COc1ccc(CN(C)C(=O)CCCNC(=O)c2ccc(Cl)cc2)cc1	-2	i	i	0	-1	3
COc1ccc(OC)c(NC(=O)COC(=O)c2ccc(S(=O)(=O)N3CCCCC3)cc2)c1	1	·	·	-1	·	-20
COc1ccc(CN(C(=O)c2nsc(Cl)c2Cl)C(C(=O)NC2CCCC2)c2ccc(OC)cc2)cc1 (stereo unspecified)	53*	i	i	0	1	-10
Cc1c(O)c(CN2CCCCC2)cc2c3c(c(=O)oc12)CCC3	0	i	i	1	-1	-1
